This passage reports inhibition results from PubChem BioAssay AID1850 (Southern Research Specialized Biocontainment Screening …, 2009).

SMILES strings stand for the structures. Screen size: about 310,000 compounds; about 1,000 (0.32%) were called active. How the calls were made is not given here. The list is a sample of the results. Measured potencies and affinities stand elsewhere.

A short description of this test: Inhibition of PhoP regulon, Salmonella typhi GFP reporter cells, confirmation, 4 h (AID 1850).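 Further: 0% = induced wells with vehicle and 100% = uninduced wells.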 Conditions: Salmonella Typhi PhoP-promoter GFP reporter, fluorescence, at 50 µM, stronger effect = higher value.
One may read the inhibition as the change of the read-out against control, counted positive when it falls. On to `O=C(Nc1cccc(S(=O)(=O)N2CCCC2)c1)c1ccncc1`, for which the inhibition is -14.8% (inactive).
The result for `Nc1c(Cl)ncnc1N/N=C/c1ccc2ccccc2n1` reads 8.37% (inactive).
The result for `Nc1c(Cl)ncnc1N/N=C/c1ccncc1` reads 5.13% (inactive).
The result for `O=C(C[n+]1cc(Br)cc2ccccc21)c1ccc(Br)cc1` reads 5.62% (inactive); that for `O=C(C[n+]1cc(Br)cc2ccccc21)c1ccccc1`, 22% (inactive).
`CCCNC(=O)CSc1nnc(-c2ccc(F)cc2)o1`: the inhibition was -7.43% (inactive).
Consider `CC1CN(CC(O)COc2ccc(C#N)cc2)CCN1CC(O)COc1ccc(C#N)cc1` (stereo not drawn), for which the inhibition is 9.68% (inactive).
Regarding `O=C(Nc1cccc([N+](=O)[O-])c1)Nc1cccc([N+](=O)[O-])c1`, the inhibition is 1.71% (inactive).
The figure for `O=C(Cc1cccs1)Nc1cccc([N+](=O)[O-])c1` is 0.05% (inactive).
The result for `CN(C)S(=O)(=O)c1cccc(-c2csc(=Nc3ccccc3)n2CCCN2CCOCC2)c1` reads 4.21% (inactive); that for `COc1ccc(C(=O)c2no[n+]([O-])c2C(=O)c2ccc(OC)cc2)cc1`, 21.3% (inactive).
The figure for `Cc1ccc(C(=O)c2no[n+]([O-])c2C(=O)c2ccc(C)cc2)cc1` is 19.9% (inactive); for `O=C(NCCN1CCOCC1)c1ccc2c(c1)N(Cc1c(F)cccc1Cl)C(=O)c1ccccc1S2` it is -4.77% (inactive).
On to `CCc1nnc(NC(=O)c2cccc(S(=O)(=O)N3CCc4ccccc43)c2)s1`, for which the inhibition was -12.3% (inactive).
Turning to `Oc1c(Cl)cc(Cl)cc1/C=N/c1ncn[nH]1`, the inhibition is 3.2% (inactive).
Take `Oc1c(Br)cccc1/C=N/c1ncn[nH]1`: the inhibition is -5.35% (inactive).
For `O=[N+]([O-])C(=C1Nc2ccccc2N1)C(Cl)=C(Cl)Cl`, the inhibition was -0.56% (inactive).
The figure for `O=[N+]([O-])C(=C1Nc2ccccc2N1)/C(Cl)=C(/Cl)Br` is -3.57% (inactive); for `Cc1ccc(S(=O)(=O)NCCC(=O)Nc2ccncc2)cc1C` it is 9.54% (inactive).
As for `COCCNC(=O)C1CC(c2ccc(F)cc2)=NO1` (stereo not drawn), the inhibition is -13.4% (inactive).
The result for `Cc1ccc(S(=O)(=O)N2CCCC2C(=O)NCc2ccccc2F)cc1` (stereo not drawn) reads -7.81% (inactive); that for `CCN(CC)CCCn1c2c(c(SCC(=O)Nc3ccc4c(c3)OCCO4)nc1=O)CCC2`, 11.9% (inactive); that for `Cc1ccsc1CN(C)C(=O)CCc1nnc(COc2ccccc2)o1`, -5.48% (inactive).
As to `Cc1ccc(OCC(=O)N/N=C\c2c(C)n(C)c3ccccc23)c([N+](=O)[O-])c1`, the inhibition was -4.6% (inactive).
The figure for `Cc1[nH]n(-c2ccccc2)c(=O)c1/C=N/NC(=O)COc1ccccc1[N+](=O)[O-]` is -5.18% (inactive).
In the case of `COCCNC(=O)c1onc(CS(=O)(=O)c2cc(C)cc(C)c2)c1C(=O)NCCOC`, the inhibition is 5.4% (inactive).
The result for `O=C(NCc1ccc2c(c1)OCO2)c1cccc([N+](=O)[O-])c1` reads -1.83% (inactive); that for `COc1ccc(/C=C2/C(=O)N(c3nc4ccccc4s3)N=C2CSc2ccc(Cl)cc2)cc1`, 3.84% (inactive); that for `CC(C)N1CCc2c(sc(NC(=O)c3ccc([N+](=O)[O-])o3)c2C(N)=O)C1`, -4.77% (inactive).
As for `NC(=O)c1c(NC(=O)c2ccc([N+](=O)[O-])o2)sc2c1CCCC2`, the inhibition is -5.17% (inactive).
For `Cn1c(=O)cc(OCCCC(=O)NCc2cccnc2)c2ccccc21`, the inhibition is 0.57% (inactive).
The figure for `COc1ccccc1N1C(=O)c2cccnc2C1=O` is -1.48% (inactive); for `CCc1ccc(/C=C/C(=O)c2cc(Br)ccc(=O)c2O)cc1` it is -13.9% (inactive); for `Cc1cccc(/C=C/C(=O)c2cc(Br)ccc(=O)c2O)c1` it is 4.56% (inactive).
The result for `CCOC(=O)C1(CC)CC(CSc2nc3ccccc3[nH]2)OC1=O` (stereo not drawn) reads 5.22% (inactive).
`O=C(O)c1cccnc1Sc1ccccc1Cl`: the inhibition is -7.16% (inactive).
In the case of `c1ccc(CN2CCN(Cc3c[nH]c4ccccc34)CC2)cc1`, the inhibition was 1.99% (inactive).
As for `Clc1ccccc1N1CCN(Cc2c[nH]c3ccccc23)CC1`, the inhibition is -13.8% (inactive).
The result for `Nc1ccc(Sc2ccc([N+](=O)[O-])cc2)cc1` reads -7.65% (inactive).
Regarding `Nc1ccccc1SC(C[N+](=O)[O-])c1ccccc1` (stereo not drawn), the inhibition is 15.4% (inactive).
The figure for `COc1cc(/C=N/NC(=O)c2ccncc2)ccc1Oc1ccc([N+](=O)[O-])cn1` is 4.23% (inactive).
As for `COc1ccc(OCC(O)CNCc2ccco2)cc1` (stereo not drawn), the inhibition was 0.683% (inactive).
The figure for `OC(CNCc1ccco1)Cn1c2ccccc2c2ccccc21` (stereo not drawn) is 1.11% (inactive).
As for `O=c1c2ccccc2n(CC(O)CN2CCCCC2)c2ccccc12` (stereo not drawn), the inhibition is -2.95% (inactive).
The result for `OC(CN1CCCCC1)Cn1c2ccccc2c2ccccc21` (stereo not drawn) reads -5.86% (inactive); that for `CC1(C)CC(OC(=O)c2ccco2)CC(C)(C)N1O`, -11.8% (inactive).
The figure for `CCn1nc(C(=O)OCC(=O)N(CC(C)C)c2c(N)n(Cc3ccccc3)c(=O)[nH]c2=O)c2ccccc2c1=O` is -10.1% (inactive); for `Cc1csc(NC(=O)CSc2nnc3c4ccccc4nc(C(C)(C)C)n23)n1` it is -6.02% (inactive); for `CN(C)/C=C/c1onc(-c2c(F)cccc2Cl)c1C#N` it is -0.05% (inactive).
The result for `Brc1ccc(-c2cn3c(n2)CCc2ccc4cccnc4c2-3)cc1` reads 1.82% (inactive); that for `COc1ccc(-n2c(-c3ccc(Br)cc3)c[n+]3c2CCc2ccccc2-3)cc1`, 13.6% (inactive).
With `COc1ccc(-c2nc(CS(=O)(=O)CC(=O)Nc3cccc(C(C)=O)c3)c(C)o2)cc1`, the inhibition was -8.19% (inactive).
For `CC(=O)c1ccc(O)c(CSc2nncn2C)c1`, the inhibition is -0.79% (inactive).
As to `COC(=O)C1=C(C)N(Cc2ccccc2)C(=NCc2ccccc2)N[C@H]1c1cccc(F)c1`, the inhibition was -0.78% (inactive).
The figure for `COC(=O)C1=C(C)N(Cc2ccccc2)C(=NCc2ccc(OC)cc2)N[C@H]1c1cccc(F)c1` is 10.3% (inactive); for `CCCNC(=O)c1cc(-c2ccccc2)c(N2CCCCC2)s1` it is 9.44% (inactive).
The figure for `CCCCc1ccc(NC(=O)CSc2nc(=O)n(CCN(C)C)c3c2CCC3)cc1` is 11.9% (inactive).
The result for `Cc1cccc(NC(=O)c2cc(S(=O)(=O)N(C)c3ccc(F)cc3)ccc2Cl)n1` reads 8.42% (inactive).
For `Oc1ccccc1Nc1ccccn1`, the inhibition was -1.96% (inactive).
The figure for `c1ccc(Nc2ccccn2)nc1` is -2.23% (inactive); for `Cc1ccc(S(=O)(=O)N2CCC(C(=O)O)CC2)cc1` it is -0.71% (inactive).
As for `CCOCCCn1c(=S)[nH]c2cc(C(=O)NCCc3ccc(OC)c(OC)c3)ccc2c1=O`, the inhibition is 3.11% (inactive).
The figure for `CCCC(CCC)C(=O)Nc1ccc2c(c1)N(C(=O)CN1CCN(C)CC1)c1ccccc1CC2` is 5.91% (inactive); for `Cc1ccc(NC(=O)c2ccccc2)cc1` it is -5.33% (inactive).
The figure for `C/C(=C\C(=O)c1ccccc1)Nc1ccc(O)cc1` is -9.8% (inactive).
For `Cc1ccc(NC(=O)NNC(=O)c2ccccc2)cc1`, the inhibition was 1.31% (inactive).
The result for `COC(=O)/C(=C\C(=O)c1ccccc1)Nc1ccc(OC)cc1` reads -7.68% (inactive); that for `O=C(NCc1ccc(Cl)cc1)N1CCc2ccccc2C1`, 2.15% (inactive).
In the case of `COc1ccc2c(c1)CC/C(=C\c1ccc(C)o1)C2=O`, the inhibition is -3.7% (inactive).
With `CC1Cc2ccccc2N1Cc1nc2scc(-c3cccs3)c2c(=O)[nH]1` (stereo not drawn), the inhibition is 0.2% (inactive).
The figure for `CC1CC(C)CN(C(=O)COC(=O)c2ccc[nH]c2=O)C1` (stereo not drawn) is -8.36% (inactive).
For `O=C(OCC(=O)N1CCOCC1)c1ccccc1O`, the inhibition is 5.57% (inactive).
Regarding `CCCC(=O)N1CCN(c2nc3ccccc3s2)CC1`, the inhibition was -3.88% (inactive).
Turning to `Cc1ccc2c(Cl)cc(Cl)c(OCC(=O)N(C(C)C)C(C)C)c2n1`, the inhibition was -1.43% (inactive).
The result for `Cc1ccc2c(Cl)cc(Cl)c(OCC(=O)NC(C)(C)C)c2n1` reads -16.9% (inactive); that for `COc1cccc(C(=O)NC2CCCc3ccccc32)c1OC` (stereo not drawn), -9.26% (inactive).
The figure for `CS(=O)(=O)N(CCc1ccccc1)CC(=O)N1CCN(c2ccccc2)CC1` is -4.94% (inactive).
Consider `COc1ccc(CCNC(=O)COC(=O)C23CC4CC(CC(C4)C2)C3)cc1`, for which the inhibition was -12.8% (inactive).
With `CCc1ccccc1NC(=S)N1CCCCCC1`, the inhibition is -5.25% (inactive).
With `Cc1cc([N+](=O)[O-])nn1CC(=O)N/N=C/c1ccc(O)cc1O`, the inhibition is 18.8% (inactive).
The result for `O=C(Cn1cncn1)N/N=C/c1cccc2ccccc12` reads -7.61% (inactive); that for `Cc1cc([N+](=O)[O-])nn1CC(=O)N/N=C/c1ccccc1Br`, 13.2% (inactive); that for `O=C(Cn1cncn1)N/N=C/c1ccccc1Cl`, -13.1% (inactive).
As for `O=C(NCC1CCCO1)c1cccc(Oc2ccccc2)c1` (stereo not drawn), the inhibition was -8.15% (inactive).
On to `Brc1cccc(C=Nc2cccc3ncccc23)c1`, for which the inhibition was -0.83% (inactive).
The figure for `CN(C)c1ccc(C(=O)N/N=C/c2cc(Br)cc(Br)c2O)cc1` is -1.06% (inactive); for `Oc1c(Br)cc(Br)cc1C=Nc1cccnc1` it is 7.09% (inactive).
The result for `O=C(O)c1cccc(N/N=C/c2cc(Br)cc(Br)c2O)c1` reads -6.95% (inactive).
The result for `Cc1cccc(N=Cc2cc(Br)cc(Cl)c2O)c1` reads 10.7% (inactive).
On to `O=C(O)c1ccccc1N/N=C/c1cc(Br)cc(Br)c1O`, for which the inhibition is 5.52% (inactive).
The figure for `Cc1onc(-c2ccccc2Cl)c1C(=O)Nc1ccccc1C(N)=O` is 7.75% (inactive); for `O=C(Nc1nnc(-c2ccc(F)cc2)s1)c1ccco1` it is 2.98% (inactive).
The result for `O=C(O)/C(=C\c1cccs1)c1ccc(F)cc1` reads -11.8% (inactive); that for `CNC(=O)C1C2C=CC3(O2)C1C(=O)N(CCOC)C3C(=O)NCc1ccc(OC)cc1` (stereo not drawn), 16.8% (inactive).
The result for `CC1CCCCC1NC(=O)CN(C)S(=O)(=O)c1cccc2cccnc12` (stereo not drawn) reads 10.4% (inactive).
Take `CC(=O)c1c(C(C)=O)c(C)n(-c2ccc(N)c(C)c2)c1C`: the inhibition is -3.65% (inactive).
For `Cc1ccc(/C=C/C(=O)c2ccccc(=O)c2O)c(C)c1`, the inhibition is -6.97% (inactive).
The result for `Cc1ccc(C)c(/C=C/C(=O)c2ccccc(=O)c2O)c1` reads -3.4% (inactive).
